Measured values as given in PubChem BioAssay AID1835 (Johns Hopkins Ion Channel Center, 2009).
In all, about 2,400 compounds went through this assay and about 750 (31%) were called active. The list shows a part of the results. A number with no mark means an inactive call.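 How the source made its calls: active means median signal gain over dofetilide-blocked control wells reaching their mean plus 3 SD, so readout 1 at least 0; inactive means the rest.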

molecular target: Voltage-gated inwardly rectifying potassium channel KCNH2 (Homo sapiens) (UniProt Q12809); test: hERG protection against dofetilide inhibition, confirmation, cell-based, thallium flux, duplicate retest, dofetilide IC70 (AID 1835); conditions: hERG cell line, FluxOR thallium flux, dofetilide-blocked; at 10 µM; active compounds read high
Sequence (Q12809 whole entry, looked up): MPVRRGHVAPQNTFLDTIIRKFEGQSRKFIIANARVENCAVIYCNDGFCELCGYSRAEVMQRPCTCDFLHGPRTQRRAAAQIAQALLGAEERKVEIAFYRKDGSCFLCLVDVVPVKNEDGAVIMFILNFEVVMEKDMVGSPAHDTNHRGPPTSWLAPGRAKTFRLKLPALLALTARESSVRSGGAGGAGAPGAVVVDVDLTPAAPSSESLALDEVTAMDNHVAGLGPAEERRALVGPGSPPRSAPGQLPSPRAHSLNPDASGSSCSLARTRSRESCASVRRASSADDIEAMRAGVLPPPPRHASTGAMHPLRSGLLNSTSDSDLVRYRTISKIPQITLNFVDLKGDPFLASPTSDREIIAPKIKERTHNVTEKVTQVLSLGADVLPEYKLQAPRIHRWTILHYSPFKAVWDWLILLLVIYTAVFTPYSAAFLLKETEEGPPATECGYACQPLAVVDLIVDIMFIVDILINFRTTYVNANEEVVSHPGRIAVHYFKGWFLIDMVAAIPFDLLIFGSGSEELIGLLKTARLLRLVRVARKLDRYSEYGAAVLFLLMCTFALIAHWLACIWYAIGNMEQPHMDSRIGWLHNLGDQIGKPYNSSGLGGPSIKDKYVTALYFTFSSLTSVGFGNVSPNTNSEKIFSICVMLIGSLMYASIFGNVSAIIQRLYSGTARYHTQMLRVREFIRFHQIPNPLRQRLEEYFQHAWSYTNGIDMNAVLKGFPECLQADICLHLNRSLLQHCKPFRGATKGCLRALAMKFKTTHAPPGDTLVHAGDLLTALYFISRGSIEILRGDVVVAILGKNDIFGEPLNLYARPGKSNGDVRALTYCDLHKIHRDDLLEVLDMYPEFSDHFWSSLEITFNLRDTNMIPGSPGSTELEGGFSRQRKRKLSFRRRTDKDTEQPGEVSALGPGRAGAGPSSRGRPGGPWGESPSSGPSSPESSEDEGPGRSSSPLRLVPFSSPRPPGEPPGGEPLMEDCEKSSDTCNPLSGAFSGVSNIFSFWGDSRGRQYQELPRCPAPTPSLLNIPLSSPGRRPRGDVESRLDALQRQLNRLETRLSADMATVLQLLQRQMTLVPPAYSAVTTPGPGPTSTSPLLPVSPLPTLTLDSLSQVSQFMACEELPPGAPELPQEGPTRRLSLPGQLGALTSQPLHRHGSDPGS

Structure (SMILES) | activity increase over dofetilide control, less the hit threshold
CCOc1ccc(N(CC)C(=O)COc2cc(=O)n(C)c3ccccc23)cc1 | 1% (active)
CCC(=O)NC(=S)NNC(=O)c1ccccc1[N+](=O)[O-] | -3%
COC(=O)c1sc(NC(=S)NC(=O)c2ccccc2F)nc1C | -3%
Cc1ccc(NC(=O)CN2C(=O)S/C(=C\c3cccn3-c3cccc(C(=O)O)c3)C2=O)c(C)c1 | -4%
C=CCNC(=S)Nc1sc2c(c1C(=O)OCC)CC(C)(CC)OC2 (centres undefined) | 15% (active)
Cc1cc(C)nc(SCc2nnc(SCC(=O)Nc3nc(-c4ccccc4)cs3)n2-c2ccccc2)n1 | -19%
CCN1C(=O)[C@H]2[C@@H](c3ccc(-c4ccc(OC)cc4)cc3)N[C@@](C)(C(=O)OC)[C@H]2C1=O | -4%
CCN(CC)S(=O)(=O)c1cc(OC)ccc1N=Nc1ccc(O)c2ncccc12 | 27% (active)
CSc1ccc(CNc2nc3ccccc3n3cnnc23)cc1 | -20%
Cc1cc(OCc2ccc(C(=O)Nc3ccc(C(=O)O)cc3)o2)ccc1Cl | -22%
O=C(NNC(=S)Nc1ccccc1)c1cccc(S(=O)(=O)N2CCOCC2)c1 | -12%
CC(C)Sc1nc2ccccc2n2cnnc12 | -2%
O=C(N/N=C1/C(=O)c2cccc3cccc1c23)c1ccc(Cl)cc1 | 52% (active)
O=C(CSc1nc2ccccc2o1)NCc1n[nH]c(=O)c2ccccc12 | -4%
O=C(COc1ccc2ccccc2c1)Nc1ccc(Br)cc1C(=O)O | -10%
COc1ccc(CN(Cc2cccnc2)C(=S)NCCc2ccccc2)cc1OC | -11%
Cc1nc(NCCc2ccc(S(N)(=O)=O)cc2)c2c(C)c(C)sc2n1 | 2% (active)
Cc1[nH]c(=S)sc1Cc1ccc(Cl)c(Cl)c1 | -12%
CC(=O)Nc1ccc2nc(NC(=O)c3ccc([N+](=O)[O-])o3)sc2c1 | 5% (active)
Cc1ccc(S(=O)(=O)Nc2ccc(O)c3ccccc23)c(C)c1 | 5% (active)
Cc1c(C#N)c(O)[nH]c(=O)c1N=Nc1ccc(Br)cc1C(=O)O | 46% (active)
COc1cccc(OC)c1OCCOCCN1CCN(C)CC1 | -17%
CN(CC(=O)Nc1ccc(Cl)cc1)C(=O)c1cccc(S(=O)(=O)NCc2ccccc2)c1 | -18%
O=C(CN1CCN(c2ccc(Cl)cc2)CC1)Nc1ccc(F)cc1 | -15%
COc1cccc(C(=O)CC(=O)C(=O)Nc2ccc(C)cc2Cl)c1 | 50% (active)

Structure (SMILES) | activity increase over dofetilide control, less the hit threshold
CCn1c(=O)c(-[n+]2ccccc2)c(O)c2ccccc21 | -15%
O=C(NC(=S)Nc1ccccc1F)c1ccc(Br)o1 | 43% (active)
Cc1cc(-c2cccnc2)c(C#N)c(SCc2cccc(F)c2)n1 | -15%
c1ccc2oc(-c3ccn[nH]3)cc2c1 | -10%
COC(=O)c1ccccc1NC(=O)C1CCCN(S(C)(=O)=O)C1 (centres undefined) | -17%
COc1ccc(NC(=O)CN2C(=O)S/C(=C/c3cccn3-c3ccc(C(=O)O)cc3)C2=O)cc1 | 94% (active)
O=C(NC(=S)N1CCN(c2nc(-c3ccccc3)cs2)CC1)c1cncc(Br)c1 | 12% (active)
COc1cc(OC)cc(C(=O)NC(=S)N2CCCCCC2)c1 | -12%
CC1CCCC(C)N1S(=O)(=O)c1ccc(NC(=O)CCn2cnc3ccccc3c2=O)cc1 (centres undefined) | -12%
NC(=O)[C@@H]1CCCN1Cc1nc(Cc2ccccc2Cl)no1 | -15%
O=C(O)COc1ccccc1/C=C1\SC(=S)N(NC(=O)c2ccccc2O)C1=O | -11%
O=C(Nc1ccccc1C(=O)O)c1cncc(Br)c1 | 12% (active)
CCN(CC(=O)Nc1c(F)cccc1F)C(=O)c1ccc(Cl)c(S(=O)(=O)N2CCCCC2)c1 | -19%
c1ccc(-c2ccc(-c3ccncn3)cc2)cc1 | -14%
Cc1ccc(-c2nc3ccccc3c(=O)n2O)cc1 | 14% (active)
COCCNC(=O)C(c1ccc(C)o1)N(Cc1ccc(OC)cc1)C(=O)Cn1nnc2ccccc21 (centres undefined) | 4% (active)
CN(C1=C(NC(=O)c2ccccc2)C(=O)c2ccccc2C1=O)C1CCS(=O)(=O)C1 (centres undefined) | -4%
Cc1[nH]n(-c2ccc(F)cc2)c(=O)c1/C=N/c1sc2c(c1C#N)CCCC2 | 41% (active)
COC(=O)C1=NN(C(=O)c2ccc(Cl)cc2)C(O)(c2ccccc2)C1 (centres undefined) | 74% (active)
Cc1cc([N+](=O)[O-])nn1CC(=O)Nc1ccc(Cl)cn1 | -12%
Cc1cc(SC#N)cc(C)c1NC(=O)CCl | -1%
COc1ccc(NC(=S)NC(=O)c2csnn2)cc1 | 23% (active)
CC(=O)Oc1c(-c2ccco2)oc2ccccc2c1=O | -1%
O=C(CSc1nc(-c2ccccc2)nc2ccc(F)cc12)Nc1cccc(C(=O)O)c1 | -23%
COc1ccc(NC(=O)CNC(=O)c2cccs2)cc1Cl | -8%

Structure (SMILES) | activity increase over dofetilide control, less the hit threshold
CC(C)c1ccc(OCC(=O)NN2C(=O)c3ccccc3C2=O)c(Br)c1 | -17%
Cc1cccc(N/C(N)=N/c2nc(C)cc(=O)[nH]2)c1 | -9%
CC(C)CCn1c(SCC(=O)NC2CC2)nc2cc(Cl)ccc2c1=O | -13%
CC(Oc1ccc(Cl)cc1)/C(N)=N/O (centres undefined) | -20%
CCOC(=O)C(=CNc1ccc(N2CCOCC2)cc1)C(=O)OCC | 0%
Cc1[nH]c(-c2ccccn2)nc(=S)c1Cl | 61% (active)
CCC1(CC)Cc2ccccc2-c2[nH]c(=S)[nH]c(=O)c21 | -6%
COCCCn1c(=S)[nH]c2sc3c(c2c1=O)CCCC3 | 29% (active)
CCOc1ccc(S(=O)(=O)N2CCN(Cc3ccc4c(c3)OCO4)CC2)cc1C | -31%
O=C(NC(=S)Nc1ccccc1)c1cccs1 | 12% (active)
CC(C)(C)c1ccc(C(=O)NC(=S)Nc2nc3c(s2)CCCC3)cc1 | 13% (active)
O=C(CCC1CCCC1)NNC(=O)c1cccc(Cl)c1 | -7%
O=C(CN1C(=O)COc2ccccc21)NNC(=O)Nc1ccccc1F | -22%
C=CCn1c(O)c(N=NC(=S)Nc2ccccc2F)c2cc(S(=O)(=O)N3CCOCC3)ccc21 | 0%
O=C(Nc1ncc(Cc2ccc(C(F)(F)F)cc2)s1)c1ccc(-c2cccc([N+](=O)[O-])c2)o1 | -14%
COc1ccc(-c2cc(C(F)(F)F)nc(N3CCCCC3)n2)cc1OC | -19%
CC1=NN(c2ccccc2)C(=O)C1C(=O)c1ccc(Cl)cc1 (centres undefined) | -5%
Cc1ccc2nc(NC(=S)NC(=O)c3ccco3)sc2c1 | 50% (active)
C=CCN(CC=C)C(=S)NC(=O)c1ccc(OC)c(Br)c1 | 48% (active)
O=C(NC(C(=O)c1ccccc1)n1cnccc1=O)c1ccccc1 (centres undefined) | -3%
Cc1ccc(C(=O)NC(=S)Nc2ccccc2C(F)(F)F)cc1 | -6%
CCOc1ccccc1NC(=S)NC(=O)c1ccco1 | 3% (active)
S=c1nn[nH]n1C12CC3CC(CC(C3)C1)C2 | 27% (active)
CC(C)(C)n1nnnc1C(c1cc2cc3c(cc2[nH]c1=O)OCCO3)N1CCSCC1 (centres undefined) | -11%
CCC(C)c1ccccc1NC(=O)C(C)NCCN(C)C (centres undefined) | -13%

Structure (SMILES) | activity increase over dofetilide control, less the hit threshold
CC1(OC(=O)C2CCCC2)C(=O)C=C2C=C(c3ccc(C#N)cc3)OC=C2C1=O (centres undefined) | -18%
COc1cccc2cc(-c3nc4ccccc4[nH]3)c(=O)oc12 | -24%
CC(=O)c1n[nH]nc1NC(=O)c1ccccc1 | -1%
CCOc1ccccc1CNC(=O)CNC(=O)c1cccs1 | -24%
COc1cc(/C=C2/C(=O)NN(c3ccc(Cl)c(Cl)c3)C2=O)cc([N+](=O)[O-])c1O | -1%
CCCCCCCCCCn1c2c(c(=N)c3c1CCC3)CCC2 | 49% (active)
Cc1ccc(CCNC(=O)c2cccc(NC3=NC4CS(=O)(=O)CC4S3)c2)cc1 (centres undefined) | -4%
COC(=O)c1sccc1NC(=S)N1CCN(C)CC1 | -19%
CCOC(=O)c1c(N2C(=O)Nc3ccccc3N2O)n[nH]c1-c1cccc(Cl)c1 | -4%
CCCNC(=O)N1CCN(S(=O)(=O)c2ccc(C)cc2)CC1 | -16%
COc1ccc(-n2c(SCC#N)nnc2-c2cccnc2)cc1 | -26%
Cc1nn(-c2ccccc2)c(C)c1S(=O)(=O)O | -6%
COc1ccc(-c2cc(C(=O)Nc3ccccc3SC)no2)cc1 | -2%
NS(=O)(=O)c1ccc(NC(=S)NCc2cccs2)cc1 | -9%
CC(C)(C)SCCNC(=O)CN1C(=O)c2ccccc2S1(=O)=O | -4%
CC(C)C1Cc2c(sc3[nH]c(=S)n(Cc4ccccc4)c(=O)c23)CO1 (centres undefined) | 16% (active)
COC(=O)CSc1nc2c(c(-c3ccc(C)o3)c1C#N)CCCC2 | -18%
Cc1nn(C(=O)CNC(=O)c2ccccc2)c(C)c1C | -17%
Cc1cccc(OCC(=O)NCc2nc(-c3ccccc3)no2)c1 | -13%
Cc1cccc(/C=C2/S/C(=N/N=C3\CC4CCC3(C)C4(C)C)NC2=O)c1 (centres undefined) | 5% (active)
COc1ccc(NC(=O)c2cn(-c3ccccc3)nc2-c2ccncc2)cc1 | 40% (active)
O=C(NC(=S)Nc1nc(-c2ccccc2)cs1)c1ccco1 | 1% (active)
O=C(N/N=C/c1ccc(-c2ccccc2)o1)c1ccccc1O | -1%
Cc1nn(C)c(C(=O)NC(=S)Nc2ccc([N+](=O)[O-])cc2)c1Cl | 18% (active)
